The nature of experiment [1]: NCI Yeast Anticancer Drug Screen. Data for the rad50 strain (AID 155).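 Further: 0% = growth of vehicle-only cultures of the same strain.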 To be noted: S. cerevisiae rad50 strain growth inhibition, stronger effect = higher value. In a few lines: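 Readout: growth inhibition relative to vehicle-treated cultures. Compound exposure was carried out in a genetically defined yeast strain deficient in DNA damage repair.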
Experiment [2] in a line: NCI Yeast Anticancer Drug Screen. Data for the mec2-1 strain (AID 157). To be noted: S. cerevisiae mec2-1 strain, stronger effect = higher value. In a few lines:
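Each compound was tested on mec2-1 yeast, a strain altered in DNA damage repair or cell cycle control. Growth inhibition is reported relative to vehicle.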

A short description of experiment [3]: NCI Yeast Anticancer Drug Screen. Data for the sgs1 mgt1 strain (AID 161).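 Further: 0% = growth of cultures given vehicle only.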 Conditions: S. cerevisiae sgs1 mgt1 strain, stronger effect = higher value. In a few lines: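 Mutant yeast exposed to compound; growth scored against vehicle-only wells.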
Experiment [4] can be described thus: NCI Yeast Anticancer Drug Screen. Data for the cln2 rad14 strain (AID 165).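 Further: 0% = growth equal to vehicle treated cultures.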 Conditions: S. cerevisiae cln2 rad14 strain, stronger effect = higher value. A digest of the protocol: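 Test compounds were added to cln2 rad14 yeast cultures; inhibition of growth was then determined by comparison with vehicle treatment.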
Experiment [5] in a line: NCI Yeast Anticancer Drug Screen. Data for the bub3 strain (AID 167). Conditions: S. cerevisiae bub3 mutant strain, stronger effect = higher value. A digest of the protocol: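 Readout: yeast growth inhibition, expressed relative to vehicle-only wells. The test organism is a mutant strain from a panel with lesions in DNA repair or checkpoint genes.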
Experiment [6] is described as follows: NCI Yeast Anticancer Drug Screen. Data for the mlh1 rad18 strain (AID 175). To be noted: S. cerevisiae mlh1 rad18 strain growth inhibition, stronger effect = higher value. In a few lines:
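Inhibition values reflect reduced growth of mutant yeast versus vehicle-treated controls following compound exposure; the mutations affect DNA damage repair.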

The mark [7] stands for this setting: at 5.0 µM (retest, dose inferred, filed as 0.5).
Setting [8] is: at 50.0 µM (retest, dose inferred, filed as 5.0).

SMILES strings stand for the structures. Where “and” joins values, the source holds several entries; their conditions need not be identical. Identical values can stand only once. About 79,000 compounds went through this panel and 15% of them were active in at least one assay; those are over-represented in the sample as a whole. More than one record can exist for a structure, and the calls need not agree. Calls of active or inactive are those of the source. No stated cut-off is given here; in the data, active means growth inhibition above about 70%; inactive means the rest.

Regarding `CN(C)CC1CCCCC1=O` (centres undefined), the growth inhibition in experiment [1] (setting [7]) is -169% (inactive); in experiment [1] (setting [8]), 36% (inactive); in experiment [1] (at 50.0 µM), 73.7% (active) and 1.45% (inactive) and -1.35% (inactive); in experiment [2] (setting [7]), -52% (inactive); in experiment [2] (setting [8]), -24% (inactive); in experiment [2] (at 50.0 µM) it was 56.2% (inactive) and -13.8% (inactive) and -15.9% (inactive). Further, the growth inhibition in experiment [3] (setting [7]) was -67% (inactive); in experiment [3] (setting [8]) it was -6% (inactive); in experiment [3] (at 50.0 µM), 47.4% (inactive) and -15.4% (inactive) and -9.6% (inactive); in experiment [4] (setting [7]), -77% (inactive); in experiment [4] (setting [8]), 3% (inactive); in experiment [4] (at 50.0 µM), 59.5% (inactive) and 8.3% (inactive) and 0.7% (inactive). Moreover, the growth inhibition in experiment [5] (setting [7]) was -69% (inactive); in experiment [5] (setting [8]) it was -26% (inactive); in experiment [5] (at 50.0 µM), 35% (inactive) and -23.4% (inactive) and -3.6% (inactive); in experiment [6] (setting [7]) it was -131% (inactive); in experiment [6] (setting [8]), -38% (inactive); in experiment [6] (at 50.0 µM) it was 71.9% (active) and 18.1% (inactive) and 5.25% (inactive).
For the compound `C[CH2][Sn]1([CH2]C)[c]2ccccc2Oc2cccc[c]21`, the growth inhibition in experiment [1] (setting [7]) is 99% (active); in experiment [1] (setting [8]), 98% (active); in experiment [1] (at 50.0 µM) it was 99% (active); in experiment [2] (setting [7]), 99% (active); in experiment [2] (setting [8]) it was 99% (active); in experiment [2] (at 50.0 µM), 99.4% (active). The growth inhibition in experiment [3] (setting [7]) is 99% (active); in experiment [3] (setting [8]), 99% (active); in experiment [3] (at 50.0 µM), 99.3% (active); in experiment [4] (setting [7]) it was 97% (active); in experiment [4] (setting [8]), 98% (active); in experiment [4] (at 50.0 µM) it was 98.8% (active). In addition, the growth inhibition in experiment [5] (setting [7]) is 99% (active); in experiment [5] (setting [8]), 99% (active); in experiment [5] (at 50.0 µM), 99.2% (active); in experiment [6] (setting [7]), 99% (active); in experiment [6] (setting [8]), 99% (active); in experiment [6] (at 50.0 µM), 99% (active).
Turning to `Cc1ccc2c[c]1[Hg][CH2]COS2(=O)=O`, the growth inhibition in experiment [1] (setting [7]) is 33% (inactive); in experiment [1] (setting [8]), 98% (active); in experiment [1] (at 50.0 µM), 94.7% (active); in experiment [2] (setting [7]), 16% (inactive); in experiment [2] (setting [8]), 99% (active); in experiment [2] (at 50.0 µM) it was 98% (active). In addition, the growth inhibition in experiment [3] (setting [7]) is 48% (inactive); in experiment [3] (setting [8]), 99% (active); in experiment [3] (at 50.0 µM), 97.5% (active); in experiment [4] (setting [7]), 9% (inactive); in experiment [4] (setting [8]), 98% (active); in experiment [4] (at 50.0 µM), 98.7% (active). Besides, the growth inhibition was -2% (inactive) in experiment [5] (setting [7]); 99% (active) in experiment [5] (setting [8]); 99.2% (active) in experiment [5] (at 50.0 µM); 24% (inactive) in experiment [6] (setting [7]); 97% (active) in experiment [6] (setting [8]); 98.2% (active) in experiment [6] (at 50.0 µM).
In the case of `CC1(C)C(=O)C=CC2(C)C1CC(O)C1(C)C2CCC2(C)C(c3ccoc3)OC(=O)C3OC321` (centres undefined), the growth inhibition in experiment [1] (setting [7]) was 15% (inactive); in experiment [1] (setting [8]) it was 16% (inactive); in experiment [1] (at 50.0 µM), 86.8% (active); in experiment [2] (setting [7]) it was 4% (inactive); in experiment [2] (setting [8]) it was 12% (inactive); in experiment [2] (at 50.0 µM) it was 86.5% (active). The growth inhibition in experiment [3] (setting [7]) was 11% (inactive); in experiment [3] (setting [8]) it was 52% (inactive); in experiment [3] (at 50.0 µM) it was 82.7% (active); in experiment [4] (setting [7]) it was 4% (inactive); in experiment [4] (setting [8]), 8% (inactive); in experiment [4] (at 50.0 µM), 76.5% (active). In addition, the growth inhibition in experiment [5] (setting [7]) was 3% (inactive); in experiment [5] (setting [8]), 12% (inactive); in experiment [5] (at 50.0 µM), 82.2% (active); in experiment [6] (setting [7]), 16% (inactive); in experiment [6] (setting [8]) it was 18% (inactive); in experiment [6] (at 50.0 µM), 44.5% (inactive).
For `CC(Cc1ccccc1)N(C)Cc1ccc(-c2ccc(Cl)cc2)o1` (centres undefined), the growth inhibition in experiment [1] (setting [7]) was 56% (inactive); in experiment [1] (setting [8]) it was 100% (active); in experiment [1] (at 50.0 µM) it was 99% (active); in experiment [2] (setting [7]) it was 11% (inactive); in experiment [2] (setting [8]) it was 100% (active); in experiment [2] (at 50.0 µM), 99.7% (active). For the same compound, the growth inhibition in experiment [3] (setting [7]) was 49% (inactive); in experiment [3] (setting [8]), 100% (active); in experiment [3] (at 50.0 µM) it was 33.9% (inactive); in experiment [4] (setting [7]) it was 38% (inactive); in experiment [4] (setting [8]) it was 100% (active); in experiment [4] (at 50.0 µM) it was 99.3% (active). Also, the growth inhibition in experiment [5] (setting [7]) was 42% (inactive); in experiment [5] (setting [8]), 100% (active); in experiment [5] (at 50.0 µM), 99.2% (active); in experiment [6] (setting [7]), 41% (inactive); in experiment [6] (setting [8]), 100% (active); in experiment [6] (at 50.0 µM) it was 99.5% (active).
For the compound `O=[N+]([O-])c1ccc2c[n+]3ccccc3cc2c1`, the growth inhibition in experiment [1] (setting [7]) was 21% (inactive); in experiment [1] (setting [8]), 84% (active); in experiment [1] (at 50.0 µM) it was 80.3% (active); in experiment [2] (setting [7]), 4% (inactive); in experiment [2] (setting [8]), 50% (inactive); in experiment [2] (at 50.0 µM), 5.3% (inactive). In addition, the growth inhibition in experiment [3] (setting [7]) was 2% (inactive); in experiment [3] (setting [8]), 56% (inactive); in experiment [3] (at 50.0 µM), 36.2% (inactive); in experiment [4] (setting [7]), 1% (inactive); in experiment [4] (setting [8]), 43% (inactive); in experiment [4] (at 50.0 µM) it was -17.4% (inactive). For the same compound, the growth inhibition was -5% (inactive) in experiment [5] (setting [7]); 56% (inactive) in experiment [5] (setting [8]); 3.8% (inactive) in experiment [5] (at 50.0 µM); 12% (inactive) in experiment [6] (setting [7]); 86% (active) in experiment [6] (setting [8]); 62% (inactive) in experiment [6] (at 50.0 µM).
Regarding `Brc1ccc(N2C[N+](c3ccc(Br)cc3)=NC(c3ccccc3)=N2)cc1`, the growth inhibition was 23% (inactive) in experiment [1] (setting [7]); 94% (active) in experiment [1] (setting [8]); 97.5% (active) and 18.3% (inactive) in experiment [1] (at 50.0 µM); -2% (inactive) in experiment [2] (setting [7]); 96% (active) in experiment [2] (setting [8]); 97.8% (active) and -1.3% (inactive) in experiment [2] (at 50.0 µM). For the same compound, the growth inhibition in experiment [3] (setting [7]) was 6% (inactive); in experiment [3] (setting [8]) it was 92% (active); in experiment [3] (at 50.0 µM), 98.5% (active) and 10.9% (inactive); in experiment [4] (setting [7]), 16% (inactive); in experiment [4] (setting [8]), 98% (active); in experiment [4] (at 50.0 µM), 98.5% (active) and 10.1% (inactive). In addition, the growth inhibition was 2% (inactive) in experiment [5] (setting [7]); 99% (active) in experiment [5] (setting [8]); 98.5% (active) and -3.05% (inactive) in experiment [5] (at 50.0 µM); 9% (inactive) in experiment [6] (setting [7]); 97% (active) in experiment [6] (setting [8]); 98.3% (active) and 13.1% (inactive) in experiment [6] (at 50.0 µM).
In the case of `O=C(CI)NCc1ccccc1`, the growth inhibition is 22% (inactive) in experiment [1] (setting [7]); 98% (active) in experiment [1] (setting [8]); 97.8% (active) in experiment [1] (at 50.0 µM); 29% (inactive) in experiment [2] (setting [7]); 99% (active) in experiment [2] (setting [8]); 99.2% (active) in experiment [2] (at 50.0 µM). In addition, the growth inhibition in experiment [3] (setting [7]) was 41% (inactive); in experiment [3] (setting [8]), 99% (active); in experiment [3] (at 50.0 µM), 99% (active); in experiment [4] (setting [7]), 12% (inactive); in experiment [4] (setting [8]), 99% (active); in experiment [4] (at 50.0 µM), 97.8% (active). In addition, the growth inhibition in experiment [5] (setting [7]) is 31% (inactive); in experiment [5] (setting [8]), 99% (active); in experiment [5] (at 50.0 µM), 99% (active); in experiment [6] (setting [7]) it was 55% (inactive); in experiment [6] (setting [8]) it was 99% (active); in experiment [6] (at 50.0 µM), 99.2% (active).
